Assay outcomes deposited in PubChem BioAssay by National Center for Advancing Translational Sciences (NCATS).
LASV entry inh: blocks Lassa virus binding to or entry into cells; Lassa virus pseudotype entry inhibition, cell reporter; AID 540256; Potency, µM (top dose mostly 37.9 µM), most hits filed as inhibitors; 1.2% of 300,000 active; calls by dose curve; tested in HEK293 cells; note: nearly all actives have a fitted effect of over 50% in size
HCMV antiviral: inhibitors of human cytomegalovirus. HFF cells, HCMV-luciferase reporter, 72 h; stronger effect = lower value. activity change, negative = inhibition, % at 57.5 µM. AID 1259415. 4.5% of 410,000 active; in the data active = activity change below about -60%; inconclusive = no clear call, values can overlap the other calls; inactive = above about -39%
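Cell-based, HFFs, 1000 cells/well, 16 h 37C; cpds in DMSO + HCMV-luc, MOI 1 PFU/cell; 72 h 37C; OneGlo luminescence after 5 min RT; norm. to buffer vs Salinomycin 10uM.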
VACV Venus inh: inhibitors of vaccinia virus (Venus reporter); Vaccinia virus Venus reporter expression, fluorescence; Potency, µM (highest dose often 36.5 µM), hits mostly inhibitors; 0.46% of 330,000 active; AID 720580; calls by dose curve; tested in A549 cells; note: nearly all actives have a fitted effect of over 30% in size
Marburg entry inh: inhibitors of Marburg virus binding or cell entry; AID 540276; Marburg virus pseudotyped entry inhibition, cell reporter; Potency, µM (series often up to 37.8 µM), actives largely listed as inhibitors; 1.8% of 300,000 active; calls by dose curve; tested in HEK293 cells
VACV mCherry inh: inhibitors of vaccinia virus infection (mCherry reporter signal). Potency, µM (titrated, usually from 36.5 µM), actives largely listed as inhibitors. Vaccinia virus mCherry reporter infection, fluorescence. 0.63% of 310,000 active; calls by dose curve; tested in A549 cells; note: nearly all actives have a fitted effect of over 35% in size
FMDV antiviral: blocks foot and mouth disease virus. FMDV antiviral cell-based qHTS. Potency, µM (titrated, usually from 57.9 µM), actives largely listed as inhibitors. 1.2% of 410,000 active; calls by dose curve; tested in HEK293T cells; note: read-out not given here; nearly all actives have a fitted effect of over 45% in size
Large screens that a line does not name were inactive; ! = a repeat was not active. An excerpt weighted towards active compounds, which were near 6.5% of everything screened.

COc1ccc(C(=O)N2CCc3c([nH]c4ccccc34)C2C(F)(F)F)cc1 (centres undefined)	HCMV antiviral -60 (no result: LASV entry inh, VACV Venus inh, Marburg entry inh, VACV mCherry inh)
O=C(Nc1ccc(N2CCN(Cc3ccccc3Cl)CC2)cc1)c1cccnc1	HCMV antiviral -63.9, Marburg entry inh inconclusive, FMDV antiviral inconclusive
O=C(OCc1ccccc1)N(CCCCN(CCCNCc1ccccc1)C(=O)OCc1ccccc1)CCCNCc1ccccc1	LASV entry inh inconclusive, HCMV antiviral -97.4, VACV Venus inh inconclusive, Marburg entry inh inconclusive, VACV mCherry inh inconclusive, FMDV antiviral inconclusive
COc1cccc(C2C3=C(N=c4s/c(=C\c5cccc(O)c5)c(=O)n42)c2ccccc2CC3)c1OC (centres undefined)	LASV entry inh inconclusive, HCMV antiviral -96, VACV Venus inh inconclusive
COC(=O)c1cc(CNC(=O)c2ccccc2OC)cc(NC(=O)c2ccccc2F)c1	none (no result: LASV entry inh, HCMV antiviral, Marburg entry inh)
CCCC(=O)OC[C@H]1CN([C@H](C)c2ccccc2)S(=O)(=O)c2c(F)cccc2O1	none (no result: LASV entry inh, VACV Venus inh, Marburg entry inh, VACV mCherry inh, FMDV antiviral)
Cc1ccc(Nc2cc(C)nc3nc(C)nn23)c(C)c1	FMDV antiviral 0.71µM (no result: VACV Venus inh, VACV mCherry inh)
CCCN(CCC)S(=O)(=O)c1ccc(C(=O)Nc2nc3c(s2)CCc2ccccc2-3)cc1	LASV entry inh inconclusive, HCMV antiviral -72.1, Marburg entry inh inconclusive
CCCCCCN1CCN(C2CN(Cc3ccc(C)cc3)S(=O)(=O)C2)CC1 (centres undefined)	LASV entry inh 6.28µM (no result: Marburg entry inh)
Cc1cc(C)c2sc(N(CCCN(C)C)C(=O)c3ccc(S(=O)(=O)N4CCCc5ccccc54)cc3)nc2c1	HCMV antiviral -60.6, FMDV antiviral inconclusive (no result: LASV entry inh, VACV Venus inh, Marburg entry inh, VACV mCherry inh)
CCOC(=O)c1ccc(-c2ccc(/C=C(\C#N)c3nc4ccc(C)cc4[nH]3)o2)cc1	LASV entry inh inconclusive, HCMV antiviral -79, VACV mCherry inh inconclusive (no result: Marburg entry inh)
O=C(CSc1nc2ccccc2[nH]1)c1c[nH]c2ccccc12	none
N#Cc1c2n(c3c(=O)[nH]cnc13)CCCC2	none (no result: VACV Venus inh, VACV mCherry inh)
CC(C)(C)c1ccccc1OCCOCCN1CCCCCC1	HCMV antiviral inconclusive, Marburg entry inh inconclusive
CCCCNC(=O)CCCCCn1c(=O)[nH]c2cc(C(=O)OC)ccc2c1=O	Marburg entry inh inconclusive
O=C(Cc1ccccc1)Nc1nccs1	none (no result: LASV entry inh, VACV Venus inh, Marburg entry inh, VACV mCherry inh)
COc1ccc(-c2cc3ccccc3oc2=O)cc1NC(=O)c1ccc(Br)o1	Marburg entry inh inconclusive
O=C(Cn1nnc(-c2ccccc2)n1)N/N=C/c1cc([N+](=O)[O-])c(Cl)cc1Cl	none
Nc1c(C(=O)Nc2ccccc2Br)sc2nc(-c3cccs3)ccc12	LASV entry inh inconclusive, HCMV antiviral -70.9, VACV Venus inh inconclusive, VACV mCherry inh inconclusive, FMDV antiviral inconclusive
Cc1ccc(N(CC2=NCCN2)c2cccc(O)c2)cc1	LASV entry inh inconclusive, HCMV antiviral -66!, Marburg entry inh 23µM
C=CCc1ccccc1OCC(CN1CCCCC1)OC(C)=O (centres undefined)	none
COc1ccccc1NC(=O)c1cc2c(=O)n(Cc3cccs3)ccc2nc1C	none (no result: Marburg entry inh)
CC(=O)N1CCN(CCS(=O)(=O)c2ccc(Br)cc2)CC1	VACV Venus inh inconclusive, VACV mCherry inh 18µM
O=C1CCCC(=O)C1C(=O)c1ccc(C(F)(F)F)cc1[N+](=O)[O-]	none (no result: LASV entry inh, VACV Venus inh, Marburg entry inh, VACV mCherry inh, FMDV antiviral)
CCOc1ccccc1C1NC(c2ccc3c(c2)OCO3)=CC(c2ccccc2O)N1 (centres undefined)	none (no result: LASV entry inh, HCMV antiviral, Marburg entry inh, FMDV antiviral)
Cc1c(Cl)cccc1NC(=S)NCCc1ccc(Cl)cc1	LASV entry inh inconclusive, HCMV antiviral -86, Marburg entry inh inconclusive
Cc1ccc2nc(SCC(=O)Nc3cc([N+](=O)[O-])ccc3F)[nH]c2c1	HCMV antiviral -91.1
CCc1ccc(C(=O)c2cn(CC(=O)NCCc3ccc(OC)c(OC)c3)c3nc(C)ccc3c2=O)cc1	none (no result: Marburg entry inh)
Cc1oc(-c2ccccc2NC(=O)c2ccsc2)nc1CN(C)CC1CC=CCC1 (centres undefined)	none (no result: LASV entry inh, HCMV antiviral, Marburg entry inh)
NC(=O)c1sc2nc(-c3cccnc3)ccc2c1N	Marburg entry inh inconclusive, VACV mCherry inh inconclusive
CCCCCCCCCCOC(=O)Cn1c(COc2ccc(Cl)cc2)[n+](C)c2ccccc21	VACV Venus inh 10µM, VACV mCherry inh inconclusive, FMDV antiviral inconclusive (no result: LASV entry inh, Marburg entry inh)
Cc1ccc2occ(CN3CCOc4ccc(C(C)(O)COc5ccccc5)cc4C3)c(=O)c2c1 (centres undefined)	none (no result: LASV entry inh, HCMV antiviral, Marburg entry inh)
COC(=O)C1=C(C)N(Cc2ccccc2)C(=NCC(C)C)NC1c1ccc(Br)cc1 (centres undefined)	none (no result: LASV entry inh, HCMV antiviral, VACV Venus inh, VACV mCherry inh, FMDV antiviral)
COC(=O)c1c(C)sc(-c2c(-c3ccc(F)cc3)[nH]c3[nH]c(=O)[nH]c(=O)c23)c1O	LASV entry inh inconclusive, Marburg entry inh inconclusive
CC1CCCCN1C(=O)COC(=O)c1ccc(S(C)(=O)=O)c([N+](=O)[O-])c1 (centres undefined)	none (no result: LASV entry inh, HCMV antiviral, Marburg entry inh, FMDV antiviral)
O=C(CCc1ccncc1)NC1CCCc2c1cnn2-c1ccc(F)cc1F (centres undefined)	HCMV antiviral -73.2, Marburg entry inh inconclusive, FMDV antiviral inconclusive
N#C/C(=C\c1ccc(-c2ccc(C(=O)O)cc2)o1)c1nc2ccccc2[nH]1	LASV entry inh inconclusive, Marburg entry inh 10µM
CCOc1ccc(OCCC(=O)N(CCC2=CCCCC2)c2c(N)n(Cc3ccccc3)c(=O)[nH]c2=O)cc1	LASV entry inh inconclusive
CCOC(=O)C1(CC2CC2)CCN(Cc2ccc(OC)cc2F)CC1	LASV entry inh inconclusive, HCMV antiviral inconclusive, Marburg entry inh 10µM, FMDV antiviral inconclusive
Cc1ccc2nc(SC(C)C(=O)NC3CCCC3)[nH]c2c1 (centres undefined)	Marburg entry inh inconclusive
CC(=O)c1c(C)[nH]c(C(=O)Nc2nc(-c3ccc(Cl)cc3)cs2)c1C	LASV entry inh inconclusive, HCMV antiviral inconclusive, Marburg entry inh inconclusive, FMDV antiviral inconclusive
O=C(Nc1ccn(Cc2ccccc2F)n1)c1ccc(COc2cccc(Br)c2)cc1	LASV entry inh inconclusive, VACV Venus inh inconclusive, Marburg entry inh 8.91µM
CCN(CC)S(=O)(=O)c1ccc(NC(=O)COc2c(OC)cccc2OC)cc1	FMDV antiviral 32µM (no result: VACV Venus inh, VACV mCherry inh)
CC(=O)c1cccc(Nc2cc(C)nc3c(C)cccc23)c1	Marburg entry inh inconclusive
COc1ccc(-c2nnc3n(CCc4ccccc4)c(=O)c4ccccc4n23)c(OC)c1	LASV entry inh inconclusive, Marburg entry inh 10µM, FMDV antiviral 28µM
COc1ccc(Nc2nc(NCc3ccco3)nc(N3CCOCC3)n2)cc1	HCMV antiviral inconclusive, Marburg entry inh 2.8µM
COC(=O)c1onc(-c2ccccc2)c1C(=O)OC	none (no result: VACV mCherry inh)
C#CC[N+](C)(C)CC#Cc1ccc(Cl)cc1	HCMV antiviral -94, VACV Venus inh inconclusive, VACV mCherry inh inconclusive
CCS(=O)(=O)c1c([N+](=O)[O-])ncn1C	FMDV antiviral inconclusive (no result: VACV Venus inh, VACV mCherry inh)
O=C(CCl)NC(=O)NC12CC3CC(CC(C3)C1)C2	LASV entry inh inconclusive, HCMV antiviral -99.2, Marburg entry inh inconclusive, FMDV antiviral inconclusive
CN(C(=O)C(C)(C)C)C1c2c(ccc3ccccc23)OCC1CO (centres undefined)	LASV entry inh inconclusive, FMDV antiviral inconclusive
